Test results taken from PubChem BioAssay (NCATS).
Results filed as inconclusive are left out. Calls of active or inactive are those of the source. Unless noted, calls follow the shape of the dose curve; as a rule, active = well fitted curve in the direction sought with a large enough effect; inconclusive = small, poorly fitted or top-dose-only effect, or another doubt; inactive = no such curve, though single readings can be large; an effect the other way counts as inactive or inconclusive.

Experiments:
[1] = NFAT Signaling Pathway (AID 444; active = well fitted curve in either direction with a large enough effect, not every such curve was filed as active;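 also: carbachol stimulus at about its EC50 of 1 µM final; % is scaled to controls: 0 for no effect and ±100 for the full control effect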); settings: Jurkat NFAT-bla M1, carbachol, beta-lactamase ratio, 5 h; at 7.69 µM (top of the series) unless noted
Summary of the method: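 Read-out: CCF4 FRET ratio (460 nm/530 nm) after 1 h RT dye loading, used for %activity and AC50 from titration series. Cells: Jurkat NFAT-β-lactamase/M1 line, treated with compound plus 1 uM carbachol for 5 h, 37 °C.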

[2] = Stat Signaling Pathway (AID 446; active = well fitted curve in either direction with a large enough effect, not every such curve was filed as active;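 also: ME-180 cervical cancer cells given 40 pM IL-6 alongside compound; SIE-controlled beta-lactamase reporter measured as 460/530 nm FRET emission ratio; % is scaled to controls: 0 for no effect and ±100 for the full control effect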); settings: ME-180 SIE beta-lactamase reporter, IL-6 stimulated, 5 h; at 7.69 µM (top of the series) unless noted
Summary of the method: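 ME-180 SIE-bla cells; overnight plating; cpd + IL-6 40 pM, 5 h, 37 C; LiveBLAzer 2.5 h RT; 460/530 nm emission ratio. Normalized to 300 pM IL-6 and 125 nM JAK inhibitor controls.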

[3] = biological target: Glucocorticoid receptor (Homo sapiens) (UniProt P04150); test: GR-EFC Redistribution (AID 451; calls by dose curve; also: potency is read from the fitted curve at half-maximal effect); settings: CHO-K1 GR-EFC translocation, beta-gal luminescence, 2 h
Chain of Glucocorticoid receptor (Homo sapiens) (P04150 whole entry, looked up, the tested form may be a part): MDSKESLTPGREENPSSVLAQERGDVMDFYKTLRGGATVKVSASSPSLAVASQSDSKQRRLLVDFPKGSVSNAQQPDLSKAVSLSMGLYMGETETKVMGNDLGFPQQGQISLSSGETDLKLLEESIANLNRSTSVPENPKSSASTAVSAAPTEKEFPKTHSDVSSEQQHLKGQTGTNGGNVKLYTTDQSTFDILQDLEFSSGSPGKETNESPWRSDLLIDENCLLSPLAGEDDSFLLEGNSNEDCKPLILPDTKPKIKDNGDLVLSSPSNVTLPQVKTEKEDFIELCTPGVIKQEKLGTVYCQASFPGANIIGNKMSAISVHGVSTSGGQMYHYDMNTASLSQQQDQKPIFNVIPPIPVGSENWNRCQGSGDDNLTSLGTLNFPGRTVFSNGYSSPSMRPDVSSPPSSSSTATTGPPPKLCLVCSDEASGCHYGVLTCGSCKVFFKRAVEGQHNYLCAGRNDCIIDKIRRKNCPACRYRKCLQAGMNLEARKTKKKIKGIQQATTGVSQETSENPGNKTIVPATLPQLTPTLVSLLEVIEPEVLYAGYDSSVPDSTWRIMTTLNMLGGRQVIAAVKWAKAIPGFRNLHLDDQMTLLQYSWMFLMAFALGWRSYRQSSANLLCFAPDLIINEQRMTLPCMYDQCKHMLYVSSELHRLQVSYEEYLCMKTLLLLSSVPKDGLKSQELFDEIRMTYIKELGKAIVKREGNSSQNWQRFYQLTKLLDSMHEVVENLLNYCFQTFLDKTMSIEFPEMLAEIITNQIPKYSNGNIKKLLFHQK
Summary of the method: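 Translocation of GR-ED fusion to nuclear EA restores b-gal, read by luminescence after 1 h room-temperature detection. Engineered CHO-K1 biosensor cells, 1,000/well, exposed 2 h at 37 C to titrations up to 46 uM final.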

[4] = biological target: Mitogen-activated protein kinase 10 (Mus musculus) (UniProt Q61831); test: JNK3 AlphaScreen Assay (AID 530; active = well fitted curve in either direction with a large enough effect, not every such curve was filed as active;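 also: kinase came from lysate of stimulated human HepG2 cells; signal reports phosphorylation of biotinylated GST-cJun 1-79 at Ser73 with 10 µM ATP; % is scaled to controls: 0 for no effect and ±100 for the full control effect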)
Summary of the method: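 Compound titrations were preincubated 15 minutes at room temperature with substrate, antibody and pre-activated JNK3-containing HepG2 lysate. Reactions were started with 10 uM ATP and stopped with EDTA-containing bead buffer for AlphaScreen detection.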

[5] = biological target: 3',5'-cyclic-AMP phosphodiesterase 4B (Homo sapiens) (UniProt Q07343); test: qHTS Assay for Inhibitors of PDE-IV (AID 607; active = well fitted activation curve with a large enough effect in the main read-out, with a control signal flat, not every such curve was filed as active; also: % of control where 0% means no effect)
Chain of 3',5'-cyclic-AMP phosphodiesterase 4B (Homo sapiens) (Q07343 whole entry, looked up): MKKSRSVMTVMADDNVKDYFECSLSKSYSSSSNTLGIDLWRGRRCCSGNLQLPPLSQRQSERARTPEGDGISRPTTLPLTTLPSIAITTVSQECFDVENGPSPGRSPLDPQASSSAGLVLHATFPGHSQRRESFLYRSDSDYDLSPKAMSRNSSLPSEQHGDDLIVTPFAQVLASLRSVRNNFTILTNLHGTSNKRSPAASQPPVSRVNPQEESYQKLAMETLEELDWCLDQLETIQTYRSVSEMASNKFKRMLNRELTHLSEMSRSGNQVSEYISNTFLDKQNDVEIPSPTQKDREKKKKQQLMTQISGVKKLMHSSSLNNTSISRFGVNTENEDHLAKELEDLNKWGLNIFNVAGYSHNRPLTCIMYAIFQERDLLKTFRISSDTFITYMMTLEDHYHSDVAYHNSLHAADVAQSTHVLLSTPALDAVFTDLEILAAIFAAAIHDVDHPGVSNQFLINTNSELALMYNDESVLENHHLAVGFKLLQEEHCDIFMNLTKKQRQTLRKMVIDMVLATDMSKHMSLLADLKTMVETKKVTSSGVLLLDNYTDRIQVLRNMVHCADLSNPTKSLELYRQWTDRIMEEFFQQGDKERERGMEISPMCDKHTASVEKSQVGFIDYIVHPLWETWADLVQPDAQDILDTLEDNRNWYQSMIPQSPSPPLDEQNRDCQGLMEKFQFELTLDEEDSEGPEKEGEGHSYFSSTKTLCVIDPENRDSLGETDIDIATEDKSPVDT
Summary of the method: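 ACTOne HEK293 cells carry a modified cAMP-gated CNG channel and express endogenous PDE4; plated 1000 cells/well, compounds up to 22.9 uM final. Membrane-potential dye fluorescence (ex 535/em 590) was read; parental cells received 10 uM forskolin + 100 uM RO 20-1724.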

[6] = qHTS Assay for Lipid Storage Modulators (AID 1519; calls by dose curve); settings: Drosophila S3 cells, BODIPY lipid droplet/cell ratio, laser cytometry, cells loaded with oleic acid; for activity change, negative = inhibition: at 57.5 µM (top of the series)
Summary of the method: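 Cells seeded at 5,000 per well were treated with compounds over a concentration series and loaded with oleic acid (400 uM, as added). Lipid droplet fluorescence (488 nm excitation, 500-530 nm channel) was read by laser-scanning cytometry and normalized to 20 uM Triacsin C.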

[7] = Primary qHTS for small molecule stabilizers of the endoplasmic reticulum resident proteome: Secreted ER Calcium Modulated Protein (SERCaMP) assay (AID 1508630); also: % is scaled to controls: 0 for no effect and ±100 for the full control effect
Summary of the method: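 GLuc-SERCaMP-expressing SH-SY5Y cells, pretreated 16 h with compound, are challenged with thapsigargin to empty ER calcium stores; after 4 h, coelenterazine is added directly to the medium and luminescence is imaged.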

[8] = biological target: Cytochrome P450 3A4 (Homo sapiens) (UniProt P08684); test: qHTS Assay for Inhibitors and Substrates of Cytochrome P450 3A4 (AID 884); also: % is scaled to controls: 0 for no effect and ±100 for the full control effect; nearly all actives have a fitted effect of over 50% in size
Chain of Cytochrome P450 3A4 (Homo sapiens) (P08684 whole entry, looked up): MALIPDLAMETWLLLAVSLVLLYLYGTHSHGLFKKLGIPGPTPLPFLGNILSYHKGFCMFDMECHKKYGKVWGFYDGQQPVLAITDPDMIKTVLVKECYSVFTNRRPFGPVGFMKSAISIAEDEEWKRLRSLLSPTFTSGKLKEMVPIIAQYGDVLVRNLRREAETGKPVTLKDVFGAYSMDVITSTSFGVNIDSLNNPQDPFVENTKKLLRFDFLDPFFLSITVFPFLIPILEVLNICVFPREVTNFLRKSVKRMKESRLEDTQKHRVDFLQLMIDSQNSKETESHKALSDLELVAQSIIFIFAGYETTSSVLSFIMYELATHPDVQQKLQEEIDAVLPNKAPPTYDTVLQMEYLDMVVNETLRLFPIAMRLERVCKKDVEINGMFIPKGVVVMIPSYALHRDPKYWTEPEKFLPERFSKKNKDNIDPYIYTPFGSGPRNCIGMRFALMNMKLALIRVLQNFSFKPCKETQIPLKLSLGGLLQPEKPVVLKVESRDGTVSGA
Summary of the method: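 20 nM human CYP3A4 with 25 uM Luciferin-PPXE (at KM) in 200 mM KPO4, preincubated 10 min with compound; NADPH regeneration started a 60 min RT reaction. Luciferin detected by luminescence, normalized to 57 uM ketoconazole as full inhibition.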

[9] = biological target: Ubiquitin carboxyl-terminal hydrolase 1 (Homo sapiens) (UniProt O94782); test: Inhibitors of USP1/UAF1: Pilot qHTS (AID 504865); also: nearly all actives have a fitted effect of over 35% in size; also: potency is read from the fitted curve at half-maximal effect
Summary of the method: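 Kinetic fluorescence assay: 1nM USP1/UAF1, 15 min compound preincubation, then 150nM Ub-Rho; 480/540 nm.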

[10] = biological target: Cytochrome P450 1A2 (Homo sapiens) (UniProt P05177); test: p450-cyp1a2 (AID 410; calls by dose curve; also: potency is read from the fitted curve at half-maximal effect;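 as to activity change, negative = inhibition: -100% = full effect of reference inhibitor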)
Chain of Cytochrome P450 1A2 (Homo sapiens) (P05177 whole entry, looked up): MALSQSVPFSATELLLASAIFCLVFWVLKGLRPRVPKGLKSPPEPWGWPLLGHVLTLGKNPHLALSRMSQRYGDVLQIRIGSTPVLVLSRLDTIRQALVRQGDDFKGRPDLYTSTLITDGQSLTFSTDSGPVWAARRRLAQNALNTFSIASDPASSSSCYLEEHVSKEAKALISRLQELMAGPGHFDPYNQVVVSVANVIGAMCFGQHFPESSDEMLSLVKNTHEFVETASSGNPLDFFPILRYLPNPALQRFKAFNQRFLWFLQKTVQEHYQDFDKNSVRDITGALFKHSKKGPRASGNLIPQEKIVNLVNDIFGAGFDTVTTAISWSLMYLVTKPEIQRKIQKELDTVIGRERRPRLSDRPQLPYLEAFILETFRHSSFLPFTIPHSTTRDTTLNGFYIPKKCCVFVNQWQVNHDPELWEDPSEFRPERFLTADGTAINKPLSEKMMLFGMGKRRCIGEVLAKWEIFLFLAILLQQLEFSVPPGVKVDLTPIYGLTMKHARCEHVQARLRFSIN
Summary of the method: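 Luminescent readout of luciferin formed from Luciferin-ME by human CYP1A2; data normalized against complete inhibition by 57 uM furafylline. Enzyme 20nM, substrate 100uM at Km, 100mM KPO4 buffer, 60 min reaction at room temperature.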

[11] = biological target: Cytochrome P450 3A4 (Homo sapiens) (UniProt P08684); test: qHTS Assay for Activators of Cytochrome P450 3A4 (AID 885); also: nearly all actives have a fitted effect of over 65% in size
Summary of the method: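 20nM CYP3A4 + 25uM Luciferin-PPXE (=KM), 200mM KPO4; cpd 10 min RT; NADPH regen, 60 min RT; stop w/ detection buffer, 20 min; luminescence. Normalized to 57 uM ketoconazole.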

[12] = biological target: Lysosomal acid glucosylceramidase (Homo sapiens) (UniProt P04062); test: Glucocerebrosidase-p2 (AID 348; in the data active = potency below about 10 µM; also: potency is read from the fitted curve at half-maximal effect); settings: purified GBA, blue fluorogenic substrate, 40 min
Summary of the method: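 Compounds titrated from 0.6 nM upwards against 0.2 nM enzyme in pH 5.9 citric acid/KH2PO4, taurocholate, tween-20; blue fluorogenic substrate 80 uM, 40 min room temperature, stopped and read Ex 365/Em 440 for AC50.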

[13] = AP1 Signaling Pathway (AID 357; active = well fitted curve in either direction with a large enough effect, not every such curve was filed as active); settings: ME-180 (cervical carcinoma) AP-1-bla reporter, EGF-induced, beta-lactamase ratio, 5 h; at 7.69 µM (top of the series) unless noted
Summary of the method: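 Modulation of EGF-driven AP-1 transcription was assessed with a beta-lactamase reporter in ME-180 cells. Compound and EC50 EGF were co-incubated 5 hours at 37 °C before 2.5-hour CCF4 loading at room temperature and dual-emission reading.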

[14] = biological target: Rap guanine nucleotide exchange factor 3 (Homo sapiens) (UniProt O95398); test: Confirmatory qHTS for antagonist of cAMP-regulated guanine nucleotide exchange factor 3 (EPAC1) (AID 1645880);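 also: plate controls were DMSO only for no effect and full effect of the ATA control for full effect; nearly all actives have a fitted effect of over 55% in size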
Chain of Rap guanine nucleotide exchange factor 3 (Homo sapiens) (O95398 whole entry, looked up): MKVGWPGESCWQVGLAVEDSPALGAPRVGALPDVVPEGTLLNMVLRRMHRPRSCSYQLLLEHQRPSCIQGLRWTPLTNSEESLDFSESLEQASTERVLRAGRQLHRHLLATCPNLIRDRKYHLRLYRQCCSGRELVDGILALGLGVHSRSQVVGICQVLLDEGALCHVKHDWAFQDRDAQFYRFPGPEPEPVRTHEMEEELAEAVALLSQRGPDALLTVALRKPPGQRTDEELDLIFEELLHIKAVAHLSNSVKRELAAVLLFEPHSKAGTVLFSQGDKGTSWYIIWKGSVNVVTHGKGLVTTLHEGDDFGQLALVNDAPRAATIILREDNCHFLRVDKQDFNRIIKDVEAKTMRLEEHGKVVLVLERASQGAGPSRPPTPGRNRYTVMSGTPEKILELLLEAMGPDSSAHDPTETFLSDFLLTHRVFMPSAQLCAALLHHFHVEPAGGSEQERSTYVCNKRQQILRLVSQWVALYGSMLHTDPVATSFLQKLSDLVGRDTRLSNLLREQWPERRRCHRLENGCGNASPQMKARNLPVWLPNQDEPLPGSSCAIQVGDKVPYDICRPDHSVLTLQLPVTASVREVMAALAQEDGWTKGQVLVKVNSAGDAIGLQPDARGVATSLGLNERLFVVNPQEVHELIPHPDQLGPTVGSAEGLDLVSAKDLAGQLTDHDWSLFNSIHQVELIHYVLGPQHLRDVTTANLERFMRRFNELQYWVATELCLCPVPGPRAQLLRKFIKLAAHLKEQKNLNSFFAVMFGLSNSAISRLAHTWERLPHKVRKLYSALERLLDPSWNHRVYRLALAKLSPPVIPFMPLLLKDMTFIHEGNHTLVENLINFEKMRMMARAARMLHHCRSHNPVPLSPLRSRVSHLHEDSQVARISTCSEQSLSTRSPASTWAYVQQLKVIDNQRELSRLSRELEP
Summary of the method: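 Nucleotide exchange uses 100 nM EPAC1, 250 nM RAP1B-BODIPY-GDP and 50 uM GDP, with compounds in a concentration-titration series. After 5 min at room temperature, fluorescence (480 nm ex/540 nm em) is read every 5 min for 30 min. Data are normalized to control ATA and DMSO.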

[15] = biological target: Rap guanine nucleotide exchange factor 4 (Homo sapiens) (UniProt Q8WZA2); test: Confirmatory qHTS for antagonist of cAMP-regulated guanine nucleotide exchange factor 4 (EPAC2) (AID 1645885); also: % is scaled to controls: 0 for no effect and ±100 for the full control effect; nearly all actives have a fitted effect of over 25% in size
Chain of Rap guanine nucleotide exchange factor 4 (Homo sapiens) (Q8WZA2 whole entry, looked up): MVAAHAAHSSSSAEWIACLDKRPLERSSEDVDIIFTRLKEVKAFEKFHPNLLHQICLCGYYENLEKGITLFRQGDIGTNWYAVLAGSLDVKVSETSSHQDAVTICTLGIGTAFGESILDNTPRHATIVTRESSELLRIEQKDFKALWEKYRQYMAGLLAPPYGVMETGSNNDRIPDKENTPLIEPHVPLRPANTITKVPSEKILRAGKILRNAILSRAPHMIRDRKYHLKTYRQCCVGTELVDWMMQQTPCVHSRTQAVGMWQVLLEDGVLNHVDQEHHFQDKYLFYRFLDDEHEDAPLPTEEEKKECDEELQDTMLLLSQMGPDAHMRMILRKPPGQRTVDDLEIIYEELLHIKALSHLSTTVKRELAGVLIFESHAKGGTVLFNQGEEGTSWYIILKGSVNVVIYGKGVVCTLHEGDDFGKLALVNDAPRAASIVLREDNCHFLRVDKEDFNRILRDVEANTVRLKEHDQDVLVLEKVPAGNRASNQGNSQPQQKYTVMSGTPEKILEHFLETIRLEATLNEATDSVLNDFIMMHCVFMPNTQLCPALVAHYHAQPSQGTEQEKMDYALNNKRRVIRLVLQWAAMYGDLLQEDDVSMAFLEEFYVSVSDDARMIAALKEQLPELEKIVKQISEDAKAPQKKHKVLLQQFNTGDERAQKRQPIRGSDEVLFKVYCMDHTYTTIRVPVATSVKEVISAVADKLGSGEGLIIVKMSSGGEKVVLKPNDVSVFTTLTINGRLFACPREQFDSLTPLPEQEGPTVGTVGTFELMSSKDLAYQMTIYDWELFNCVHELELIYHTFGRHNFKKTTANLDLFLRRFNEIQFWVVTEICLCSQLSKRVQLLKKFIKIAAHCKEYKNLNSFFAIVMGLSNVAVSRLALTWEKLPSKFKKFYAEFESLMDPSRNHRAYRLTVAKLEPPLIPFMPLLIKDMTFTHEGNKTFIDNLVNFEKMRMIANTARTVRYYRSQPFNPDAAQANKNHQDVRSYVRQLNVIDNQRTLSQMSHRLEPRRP

[16] = biological target: Glucocorticoid receptor (Homo sapiens) (UniProt P04150); test: GR-GFP Redistribution (AID 450;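 active = compounds whose dose series gives a full or clear partial fitted curve of increased nuclear translocation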; also: potency is read from the fitted curve at half-maximal effect); settings: U2OS GR-GFP nuclear translocation, laser cytometry, 2 h
[17] = biological target: Rap guanine nucleotide exchange factor 3 (Homo sapiens) (UniProt O95398); test: Confirmatory qHTS for agonist of cAMP-regulated guanine nucleotide exchange factor 3 (EPAC1) (AID 1645881);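 also: EPAC1 catalysed release of BODIPY-GDP from Rap1B seen as fluorescence loss; 100% = effect of cAMP agonist control; nearly all actives have a fitted effect of over 75% in size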
[18] = biological target: Rap guanine nucleotide exchange factor 4 (Homo sapiens) (UniProt Q8WZA2); test: Confirmatory qHTS for agonist of cAMP-regulated guanine nucleotide exchange factor 4 (EPAC2) (AID 1645884);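 also: nucleotide exchange releases bodipy-GDP from Rap1 and this lowers its fluorescence; % is scaled to controls: 0 for no effect and ±100 for the full control effect; nearly all actives have a fitted effect of over 65% in size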
[19] = biological target: Dual specificity protein kinase CLK4 (Homo sapiens) (UniProt Q9HAZ1); test: qHTS Assay for Inhibitors of CDC-like Kinase 4 (Kinase-Glo Assay) (AID 1770); also: % is scaled to controls: 0 for no effect and ±100 for the full control effect; nearly all actives have a fitted effect of over 65% in size
Chain of Dual specificity protein kinase CLK4 (Homo sapiens) (Q9HAZ1 whole entry, looked up): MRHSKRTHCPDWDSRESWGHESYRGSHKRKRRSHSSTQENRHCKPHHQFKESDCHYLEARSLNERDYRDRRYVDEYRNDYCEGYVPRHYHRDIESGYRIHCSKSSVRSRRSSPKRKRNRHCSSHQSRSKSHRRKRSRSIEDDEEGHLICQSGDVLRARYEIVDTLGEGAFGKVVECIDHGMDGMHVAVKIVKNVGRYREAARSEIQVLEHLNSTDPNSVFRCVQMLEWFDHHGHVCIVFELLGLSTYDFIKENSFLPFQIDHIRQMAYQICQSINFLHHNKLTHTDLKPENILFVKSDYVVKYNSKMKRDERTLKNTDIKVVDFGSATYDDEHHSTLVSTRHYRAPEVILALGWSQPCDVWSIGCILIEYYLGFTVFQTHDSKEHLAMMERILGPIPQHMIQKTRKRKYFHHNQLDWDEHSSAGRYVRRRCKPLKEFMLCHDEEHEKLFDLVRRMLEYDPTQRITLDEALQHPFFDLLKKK
Summary of the method: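 Inhibition was judged from remaining ATP, measured by Ultra-Glo luciferase bioluminescence after Clk4 (25 nM) had acted on RS peptide at 1 uM ATP for 4.5 hours, room temperature.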

[20] = biological target: Dual specificity protein kinase CLK4 (Homo sapiens) (UniProt Q9HAZ1); test: qHTS Assay for Inhibitors of CDC-like Kinase 4 (ADP-FP Assay) (AID 1795);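 also: recombinant human CLK4 phosphorylating RS repeat peptide at 1 µM ATP; % is scaled to controls: 0 for no effect and ±100 for the full control effect; nearly all actives have a fitted effect of over 60% in size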
Summary of the method: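 Inhibition of ADP formation by 6.25 nM Clk4 is measured using 1 uM ATP and 100 uM RS repeat peptide over one hour. Produced ADP displaces a fluorescent tracer from antibody, lowering polarization.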

[21] = measured here: cell count channel max response
[22] = measured here: lipid channel max response

COCC(=O)N1CCC2(CC1)CN(c1ccncc1)C2
11.2%: max response [6, 22]
inactive: activity change, negative = inhibition [1] 2.67% | activity, negative = inhibition [2] -1.5% | Potency [3] > 46 µM | Potency [4] | Potency [5] | activity change, negative = inhibition [6] 2.59% | outcome [7]
4.76%: max response [6, 21]

O=C(O)c1cc(=O)c2cccc(O)c2[nH]1
27.2%: max response [6, 21]
inactive: Potency [8] | activity change, negative = inhibition [6] 14.6% | Potency [9] | outcome [7]
50.3%: max response [6, 22]

Cn1cccc1C(=O)N1CCC2(CCCN(C(c3ccccc3)c3ccccc3)C2)CC1
active: Potency [10] 12.6 µM
6.53%: max response [6, 21]
18.7%: max response [6, 22]
inactive: activity, negative = inhibition [2] 6.33% | Potency [3] > 46 µM | Potency [4] | Potency [5] | Potency [11] | activity change, negative = inhibition [6] 4.95% | outcome [7]

COc1ccc(-n2c(=O)c(-c3cccs3)nc3cnc(Nc4cccc(OC)c4)nc32)cc1
inactive: Potency [12] > 11.4 µM | activity change, negative = inhibition [13] -24.6% | Potency [10] | activity, negative = inhibition [2] -11% | Potency [3] > 46 µM | Potency [4] | Potency [11] | outcome [7] | Potency [14] | Potency [15]

CN(C)c1ncc2nc(-c3cc(F)cc(F)c3)c(=O)n(Cc3cccs3)c2n1
active: Potency [10] 1.58 µM | activity change, negative = inhibition [1] 110% [activator] | activity, negative = inhibition [2] 190% [activator]
inactive: Potency [12] > 11.4 µM | Potency [16] > 9.22 µM | Potency [3] > 46 µM | Potency [5] | Potency [11] | outcome [7] | Potency [14] | Potency [17] | Potency [18] | Potency [15]

O=c1c(-c2cccs2)nc2cnc(N3CCOCC3)nc2n1CCc1ccccc1
inactive: Potency [12] > 11.4 µM | activity change, negative = inhibition [13] 13.2% | activity change, negative = inhibition [1] 19.8% | activity, negative = inhibition [2] 18.4% | Potency [16] > 9.22 µM | Potency [3] > 46 µM | Potency [11] | Potency [19] | Potency [20] | Potency [9] | outcome [7] | Potency [14] | Potency [15]

COCCn1c(=O)c(-c2cccs2)nc2cnc(N3CCOCC3)nc21
inactive: activity change, negative = inhibition [13] -6.06% | activity change, negative = inhibition [1] 2.93% | activity, negative = inhibition [2] -8.84% | Potency [16] > 9.22 µM | Potency [3] > 46 µM | Potency [4] | Potency [5] | Potency [20] | Potency [9] | outcome [7] | Potency [14] | Potency [15]

OC[C@H]1O[C@@H](n2cnc3c(NCc4ccco4)ncnc32)[C@H](O)[C@@H]1O
-19.8%: max response [6, 22]
-12.6%: max response [6, 21]
inactive: Potency [8] | activity change, negative = inhibition [6] -9.06% | outcome [7]

O=C1C=C(O)c2ccccc2C1=O
inactive: Potency [11] | activity change, negative = inhibition [6] -2.81% | outcome [7]
-0.646%: max response [6, 21]
-2.25%: max response [6, 22]
active: Potency [9] 50.1 µM
